From the supplement of paper PMC8728848
This excerpt belongs to a sample that is enriched for the strongest signals.

How the values were obtained:
Experiment in all cases: glycan array binding signal (z-score within array); higher = stronger binding
Settings in all cases: glycan notation: IUPAC condensed, linker removed
[1] = target: Neu5Ac(a2-3)Gal
How it was run: (§1)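 The Consortium for Functional Glycomics database supplied 3228 glycan arrays, of which those lacking an available protein sequence were dropped. The binding signal, a within-array Z-score, was averaged across arrays of the same protein sequence and across linkers. Negative scores can be read as non-binding.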

[2] = target: Neu5Ac(a2-3)Gal(b1-3)GalNAc(b1-4)[Neu5Ac(a2-8)Neu5Ac(a2-3)]Gal(b1-4)Glc
How it was run: as §1

[3] = target: Neu5Ac(a2-3)Gal(b1-3)GlcNAc(b1-2)Man
How it was run: as §1

[4] = target: Neu5Ac(a2-3)Gal(b1-4)GlcNAc(b1-2)Man(a1-3)[GlcNAc(b1-4)][Neu5Ac(a2-3)Gal(b1-4)GlcNAc(b1-2)Man(a1-6)]Man(b1-4)GlcNAc(b1-4)GlcNAc
How it was run: as §1

[5] = target: Neu5Ac(a2-3)Gal(b1-4)GlcNAc(b1-3)Gal(b1-4)GlcNAc
How it was run: as §1

[6] = target: Neu5Ac(a2-3)Gal(b1-4)GlcNAc(b1-3)Gal(b1-4)[Fuc(a1-3)]GlcNAc
How it was run: as §1

[7] = target: Neu5Ac(a2-3)Gal(b1-4)GlcNAc(b1-6)[Neu5Ac(a2-3)Gal(b1-3)]GalNAc
How it was run: as §1

[8] = target: Neu5Ac(a2-3)Gal(b1-4)GlcNAc6S
How it was run: as §1

[9] = target: Neu5Ac(a2-3)Gal(b1-4)[Fuc(a1-3)]GlcNAc(b1-6)[Gal(b1-3)]GalNAc
How it was run: as §1

[10] = target: Neu5Ac(a2-6)GalNAc(b1-4)GlcNAc
How it was run: as §1

[11] = target: Neu5Ac(a2-6)GlcNAc(b1-4)GlcNAc
How it was run: as §1

[12] = target: Neu5Ac(a2-8)Neu5Ac(a2-8)Neu5Ac
How it was run: as §1

[13] = target: Neu5Gc(a2-3)Gal(b1-4)[Fuc(a1-3)]GlcNAc
How it was run: as §1

B1: HA-11100 (Pseudomonas aeruginosa), Q02G51_PSEAB (protein)
chain: QFNPNEIKISQQGKTTLIDQSTQRAIINWKGFDVSADEAVRFNQPGVTSSTLNRVTAGQESVIAGRISAPGQVIIYNSNGVVFSGSAKVDVGSLITTTANISDEHFRQGKLIFDQPGNPDARIVNDGSISVAEKGLAAFVAPSVANNGVINARLGTVAMAAGNAATIDLYG
glycan array binding signal (z-score) [1]: -0.148
glycan array binding signal (z-score) [2]: -0.214
glycan array binding signal (z-score) [3]: -0.402
glycan array binding signal (z-score) [4]: -0.268
glycan array binding signal (z-score) [5]: -0.347
glycan array binding signal (z-score) [6]: -0.737
glycan array binding signal (z-score) [7]: -0.222
glycan array binding signal (z-score) [8]: -0.016
glycan array binding signal (z-score) [9]: 4.78
glycan array binding signal (z-score) [10]: -0.851
glycan array binding signal (z-score) [11]: -0.421
glycan array binding signal (z-score) [12]: -0.333
glycan array binding signal (z-score) [13]: -0.065
